KDM5B inhibitor: Primary screen for KDM5B Histone Demethylases FDH-coupled qHTS; KDM5B demethylase, FDH-coupled NADH fluorescence (FDH is formaldehyde dehydrogenase); Potency, µM (highest dose often 57.7 µM), hits mostly inhibitors; 2.6% of 220,000 active; AID 1347165, 2019; Lysine-specific demethylase 5B (Homo sapiens), Q9UGL1; note: nearly all actives have a fitted effect of over 70% in size
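KDM5BΔAP (200 nM final) in 50 mM HEPES pH 7.5, 0.01% Tween-20 was preincubated 10 min at RT with compound over a concentration range. Substrate mix (H3K4me3 12.5 µM, α-KG 25 µM, Fe²⁺, ascorbate, NAD⁺, FDH) was added, and NADH fluorescence change over 30 min gave dose-response curves.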
SNCA viab count: GF-AFC viability counterscreen for inhibitors of alpha-synuclein gene (SNCA) expression; HEK-293-SNCA-luc viability, GF-AFC fluorescence, 24 h; Potency, µM (series often up to 57.1 µM), usual class: cytotoxic; 0.12% of 150,000 active; AID 1671193, 2021; note: nearly all actives have a fitted effect of over 30% in size
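HEK-293-SNCA-luc cells (1500/well) plated 24 h, then exposed 24 h to a dilution series; GF-AFC added 30 min at 37C, fluorescence 405/540 nm; normalised to medium-only and DMSO wells, Hill fit.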
IP6K1 inhibitor: Primary qHTS assay for small molecule inhibitors of Inositol hexaphosphate kinase 1 (IP6K1) | Inositol hexakisphosphate kinase 1 (Homo sapiens), Q92551 | IP6K1 kinase, ADP-Glo luminescence, 2 h; stronger effect = lower value | activity change, % (series mostly up to about 58 µM) | 0.81% of 140,000 active; in the data active = activity change below about -25%
Target sequence (Q92551 whole entry, looked up): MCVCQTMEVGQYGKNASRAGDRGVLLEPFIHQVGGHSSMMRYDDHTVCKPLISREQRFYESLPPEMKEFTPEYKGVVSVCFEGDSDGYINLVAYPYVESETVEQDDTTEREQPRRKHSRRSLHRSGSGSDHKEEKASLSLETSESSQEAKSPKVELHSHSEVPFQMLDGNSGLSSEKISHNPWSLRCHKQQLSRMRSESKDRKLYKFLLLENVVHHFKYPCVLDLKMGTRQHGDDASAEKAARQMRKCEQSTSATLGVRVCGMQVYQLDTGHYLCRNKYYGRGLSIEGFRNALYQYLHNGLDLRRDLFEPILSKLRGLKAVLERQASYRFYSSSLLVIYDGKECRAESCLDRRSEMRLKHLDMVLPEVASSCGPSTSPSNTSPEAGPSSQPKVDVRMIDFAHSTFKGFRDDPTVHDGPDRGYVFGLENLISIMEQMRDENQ
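ADP-Glo luminescence measures ADP made by human IP6K1 during a 2 h RT reaction with ATP/IP6 (mix at 1.3 mM/130 uM); top library doses 57.5 and 19.1 uM final.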
SNCA expr inh: Primary qHTS assay for inhibitors of alpha-synuclein gene (SNCA) expression; HEK-293 SNCA-luciferase knock-in, luminescence, 24 h; Potency, µM (top dose mostly 57.2 µM), usual class: inhibitors; 0.17% of 140,000 active; note: nearly all actives have a fitted effect of over 45% in size
IP6K1 conf: Confirmatory qHTS assay for small molecule inhibitors of Inositol hexaphosphate kinase 1 (IP6K1); shares compounds with IP6K1 inhibitor; AID 1645852, 2021; Potency, µM (highest dose often 49 µM), actives largely listed as inhibitors; recombinant IP6K1 kinase, ADP-Glo luminescence, 2 h; 13% of 1,200 active; note: nearly all actives have a fitted effect of over 65% in size
Of the large screens only hits and unclear results are named; the others gave an inactive call (follow-up assays come after a bar, where shown). Sampled rows, rich in hits. Any-hit rate of the full collection: about 2.8%. Unless noted, calls come from the whole dose curve; as a rule, active = well fitted curve in the direction sought with a large enough effect; inconclusive = small, poorly fitted or top-dose-only effect, or another doubt; inactive = no such curve, though single readings can be large; an effect the other way counts as inactive or inconclusive.

Cn1c(SCC(=O)Nc2ccccc2)nnc1-c1ccccc1	IP6K1 inhibitor -34 | IP6K1 conf inactive
CCC(=O)NCc1nnc2c(-c3nc(C(C)C)no3)cccn12	KDM5B inhibitor inconclusive
COCC1CCN(c2ccc(-c3nc(CCCc4ccccc4)no3)cn2)C1 (configuration not stated)	KDM5B inhibitor 35µM, IP6K1 inhibitor -33 | IP6K1 conf inactive
CNc1nc2c(c(C(=O)N3CCCC3)n1)CN(C(=O)CN1CCOC1=O)CC2	KDM5B inhibitor inconclusive
CC(=O)NC(C)c1nc2ccccc2n1Cc1ccccc1Cl (configuration not stated)	IP6K1 inhibitor -26 | IP6K1 conf inactive
Cc1noc(C)c1[S+](=O)([O-])N1CC2(C1)NC(=O)c1ccccc1O2	none
COCCCNC(=O)c1cc(-c2ccc(OC)cc2)nc2c1cnn2C	none (no result: KDM5B inhibitor)
O=C(Nc1ccc2nn(-c3ccc(F)cc3)nc2c1)c1cccc2c(Cl)cccc12	IP6K1 inhibitor -28 | IP6K1 conf inactive
O=C(Nc1ccc2oc(-c3cccc(F)c3)nc2c1)c1ccc2ccccc2c1	none
Cc1cc(C)n(Cc2ccc(C(=O)NN)o2)n1	none (no result: SNCA viab count, IP6K1 inhibitor, SNCA expr inh)
COc1ccc(CNC(=O)c2cc3c(N4CCCC4)nc(C)cn3n2)cc1	none
Cn1cc(-c2cnc3[nH]cc(CC(=O)Nc4ccccc4Cl)c3c2)cn1	KDM5B inhibitor 32µM, IP6K1 inhibitor -26 | IP6K1 conf inconclusive
CNc1c(NS(=O)(=O)c2ccc(F)c(C)c2)c(=O)oc2ccccc12	none (no result: SNCA viab count, IP6K1 inhibitor, SNCA expr inh)
COc1ccccc1OC1(C(=O)O)CCN(Cc2cnn(C)c2C)CC1	KDM5B inhibitor inconclusive, SNCA viab count inconclusive, IP6K1 inhibitor -29 | IP6K1 conf inactive
CCCCN(Cc1ccccc1)S(=O)(=O)c1cc(Br)cc2c1N(C(C)=O)CC2	IP6K1 inhibitor -27 | IP6K1 conf inactive
O=C(NC1CCCN(c2cc(-c3ccccc3)[nH]n2)C1)c1cc(F)ccc1F (configuration not stated)	SNCA expr inh inconclusive
Cc1ccc([C@H]2Nc3ccc(S(=O)(=O)Nc4cccc(Cl)c4C)cc3[C@H]3C=CC[C@H]32)cc1	KDM5B inhibitor inconclusive, IP6K1 inhibitor -27 | IP6K1 conf inactive
CN(Cc1ccc2nsnc2c1)Cc1cc2n(n1)CCCNC2	KDM5B inhibitor inconclusive, IP6K1 inhibitor -25 | IP6K1 conf inactive
NC(=O)c1cccc(-c2cc(Nc3ccc(OC(F)(F)F)cc3)ncn2)c1	IP6K1 inhibitor -25 (no result: KDM5B inhibitor) | IP6K1 conf inconclusive
COC(=O)c1ccc([N+](=O)[O-])c(CS(=O)(=O)c2ccc(Cl)cc2)c1	none (no result: SNCA viab count, IP6K1 inhibitor, SNCA expr inh)
NC(=O)c1cccc(CC2CCN(C(=O)c3ccnc(-n4cnnc4)c3)C2)c1 (configuration not stated)	IP6K1 inhibitor -27 | IP6K1 conf inactive
O=C(c1cc(Cl)ccc1F)N1CCN(C(=O)c2nnn3c2COC(c2ccccc2)C3)CC1 (configuration not stated)	IP6K1 inhibitor -32 | IP6K1 conf inactive
COc1ccc(CNC(=O)c2cc3c(-c4ccccc4F)nn(C)c3s2)cc1	KDM5B inhibitor inconclusive, IP6K1 inhibitor -36 | IP6K1 conf inconclusive
COCc1nc2nccc(-c3ccc(OC)cc3)n2n1	none
FC(F)(F)c1ccccc1-c1nc(NCc2ccc(-c3ccc(Cl)c(Cl)c3)cc2)c2ccccc2n1	none (no result: KDM5B inhibitor, SNCA viab count, IP6K1 inhibitor, SNCA expr inh) | IP6K1 conf inactive
Cc1ccc([N+](=O)[O-])cc1S(=O)(=O)N1CCn2cccc2C1c1ccccc1 (configuration not stated)	KDM5B inhibitor inconclusive
CCCCN(Cc1ccccc1)S(=O)(=O)c1cc(Br)cc2c1N(C(=O)C1CC1)CC2	none
CCCc1nnc(NC(=O)c2nc(S(=O)(=O)Cc3ccc(C)cc3)ncc2Cl)s1	KDM5B inhibitor inconclusive, SNCA viab count 28µM, IP6K1 inhibitor -33, SNCA expr inh 5µM | IP6K1 conf inconclusive
O=C(CCS(=O)(=O)c1nc(-c2cccs2)cc(C(F)(F)F)n1)Nc1ccc(F)c(Cl)c1	KDM5B inhibitor inconclusive, SNCA viab count inconclusive, SNCA expr inh inconclusive
Cc1cn2nc(C(=O)NCCc3ccccc3)cc2c(N2CCCC2)n1	none
O=C(Nc1cccnc1)c1ccnc(-c2nnc3ccc(Nc4ccccc4)nn23)c1	KDM5B inhibitor inconclusive, IP6K1 inhibitor -56 | IP6K1 conf inconclusive
COCCCNc1nc(NCc2ccccc2OC)c2cnn(C)c2n1	KDM5B inhibitor inconclusive, IP6K1 inhibitor -30 | IP6K1 conf inactive
